# Laboratory results from the supplement of paper PMC9177965.
# Test system: HT29 sg-Ctrl (RNF43 wildtype)
# Test: cell viability activity relative to DMSO (negative = inhibition); higher = more viable cells (less growth inhibition)
# Settings: 5 µM; 96 h
# Description: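 Broad Repurposing Library primary screen at a single dose of 5 uM. HT29 sg-Ctrl and HT29 RNF43 G659fs CRISPR-edited isogenic cells were seeded at 2500 cells/well in 384-well plates in duplicate and treated for 96 h. Viability was read by CellTiter-Glo and reported as % activity relative to DMSO, with MG132 as the positive control (negative = growth inhibition).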
row,SMILES,cell viability activity
1,CC(=O)OC1CC2CCC1(C)C2(C)C (configuration not stated),-26.5%
2,COC(=O)[C@]12CCC(C)(C)C[C@H]1[C@H]1C(=O)C=C3[C@@]4(C)C=C(C#N)C(=O)C(C)(C)[C@@H]4CC[C@@]3(C)[C@]1(C)CC2,-93.4%
3,Cc1cc(Nc2cc(N3CCN(C)CC3)nc(/C=C/c3ccccc3)n2)n[nH]1,-75.7%
4,Cn1cnc2c(F)c(Nc3ccc(Br)cc3Cl)c(C(=O)NOCCO)cc21,-70.6%
5,CCN(CC)Cc1ccc2cc(COC(=O)Nc3ccc(C(=O)NO)cc3)ccc2c1,-84.2%
6,CC(C)(C)c1cnc(CSc2cnc(NC(=O)C3CCNCC3)s2)o1,-81.8%
7,CCN(CC)CCOc1ccc(C(=C(Cl)c2ccccc2)c2ccccc2)cc1,-97.9%
8,CCCCc1oc2ccccc2c1C(=O)c1cc(I)c(OCCN(CC)CC)c(I)c1,-98.9%
9,NC(=S)N/N=C/c1ncccc1N,-69.1%
10,CC(C)c1cc(-c2n[nH]c(=O)n2-c2ccc3c(ccn3C)c2)c(O)cc1O,-81.7%
11,Cn1c(Nc2ccc(C(F)(F)F)cc2)nc2cc(Oc3ccnc(-c4ncc(C(F)(F)F)[nH]4)c3)ccc21,-67.4%
12,NCCCCNCCCN,-2.46%
13,COc1cc(N2CCC(N3CCN(C)CC3)CC2)ccc1Nc1ncc(Cl)c(Nc2ccccc2P(C)(C)=O)n1,-81%
14,COC[C@H](C)NC1CCC(Nc2cc(-c3cccc(NCC4(C#N)CCOCC4)n3)c(Cl)cn2)CC1 (some centres not stated),-89.4%
15,C[C@@H](Oc1ccc2[nH]nc(/C=C/c3cnn(CCO)c3)c2c1)c1c(Cl)cncc1Cl,-88.8%
16,C=CCNC1=C2C[C@@H](C)C[C@H](OC)[C@H](O)[C@@H](C)/C=C(\C)[C@H](OC(N)=O)[C@@H](OC)/C=C\C=C(/C)C(=O)NC(=CC1=O)C2=O,-83.4%
17,CN(c1ncccc1CNc1nc(Nc2ccc3c(c2)CC(=O)N3)ncc1C(F)(F)F)S(C)(=O)=O,-83.1%
18,C=CC(=O)Nc1cccc(Oc2nc(Nc3ccc(N4CCN(C)CC4)cc3)ncc2Cl)c1,-58%
19,Cc1cn([C@H]2C[C@H](N=[N+]=[N-])[C@@H](CO)O2)c(=O)[nH]c1=O,-2.51%

row,SMILES,cell viability activity
1,O=C(CCCCCCC(=O)Nc1cccnc1)NO,-42.7%
2,C=C1C(=O)O[C@H]2[C@H]1CC/C(C)=C/CC[C@@]1(C)O[C@@H]21,-6.73%
3,Clc1ccc(CSC(Cn2ccnc2)c2ccc(Cl)cc2Cl)cc1 (configuration not stated),-29%
4,FC(F)c1nc2ccccc2n1-c1nc(N2CCOCC2)nc(N2CCOCC2)n1,-29.7%
5,N#Cc1cc2c(OCC(O)CN3CCN(C(c4ccccc4)c4ccccc4)CC3)cccc2[nH]1 (configuration not stated),-20.5%
6,CS(=O)(=O)N1CCN(Cc2cc3nc(-c4cccc5[nH]ncc45)nc(N4CCOCC4)c3s2)CC1,-51.8%
7,CN[C@@H](C)C(=O)N[C@H](C(=O)N1CCC[C@H]1C(=O)N[C@H]1c2ccccc2C[C@H]1OCC#CC#CCO[C@@H]1Cc2ccccc2[C@@H]1NC(=O)[C@@H]1CCCN1C(=O)[C@@H](NC(=O)[C@H](C)NC)C1CCCCC1)C1CCCCC1,-77.2%
8,Nc1ncnc2c1c(-c1cccc(OCc3ccccc3)c1)cn2C1CC(CN2CCCC2)C1 (configuration not stated),-56.6%
9,Clc1cc(Cl)c(OCC#CI)cc1Cl,-23.2%
10,CNCCn1c(=O)c2cc(OC)c(OC)cc2c2cnc3cc4c(cc3c21)OCO4,-86.6%
11,O=C(c1ccc(-c2ccc(Cl)cc2)o1)N(Cc1ccccn1)c1ccc(N2CCNCC2)cc1,-21.3%
12,C[C@@H](CN1CC(=O)NC(=O)C1)N1CC(=O)NC(=O)C1,-44.6%
13,COc1ccc(-c2ccc3c(N4CCOC[C@@H]4C)nc(N4CCOC[C@@H]4C)nc3n2)cc1CO,-55.9%
14,CC[C@@]1(O)C(=O)OCc2c1cc1n(c2=O)Cc2cc3c([N+](=O)[O-])cccc3nc2-1,-95.5%
15,Cc1cc(OCc2nc(-c3ccccc3Cl)cs2)ccc1OCC(=O)O,-31.1%
16,COc1ccc(-c2cc3c(C)nc(N)nc3n([C@H]3CC[C@H](OCCO)CC3)c2=O)cn1,-84.6%
17,COC(=O)Nc1nc2cc(C(=O)c3ccccc3)ccc2[nH]1,-51.4%
18,CS[C@H]1SC[C@H]2C(=O)N(C)[C@@H](C(C)C)C(=O)OC[C@@H](NC(=O)c3cnc4ccccc4n3)C(=O)N[C@@H](C)C(=O)N(C)[C@@H]1C(=O)N(C)[C@@H](C(C)C)C(=O)OC[C@@H](NC(=O)c1cnc3ccccc3n1)C(=O)N[C@@H](C)C(=O)N2C,-86.6%
